# Laboratory results as given in article PMC8384837, “Expanding the binding specificity for RNA recognition by a PUF domain”.
# Molecular target: PUM1 PUF domain R5-GRL (Homo sapiens, UniProt Q14671 828-1176, C1007G;Q1011L)
# Assay: yeast three-hybrid, YBZ-1, SC-Leu-His + 0.5 mM 3-AT, 4 days
# Conditions: tags: N-Gal4 AD-HA kept; label: inside an RPR1-promoter hybrid RNA with tandem MS2 sites; ssRNA
# How it was run: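 Pumilio-1 PUF domain libraries, randomized at the three base-contacting residues of each repeat, were co-expressed with matching RNA elements from a centromeric plasmid in strain YBZ-1, which carries a LexA–MS2 coat fusion and a HIS3 reporter. Transformants grew for four days on SC-Leu (input) or on SC-Leu-His + 0.5 mM 3-AT (selection), and the repeat regions were PCR-amplified and Illumina-sequenced. The interaction score is the log change in variant frequency from input to selection. That logarithm is base 2, with a pseudocount of 1 where a variant was absent.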
# PUM1 PUF domain R5-GRL, sequence (Q14671 828-1176 C1007G/Q1011L): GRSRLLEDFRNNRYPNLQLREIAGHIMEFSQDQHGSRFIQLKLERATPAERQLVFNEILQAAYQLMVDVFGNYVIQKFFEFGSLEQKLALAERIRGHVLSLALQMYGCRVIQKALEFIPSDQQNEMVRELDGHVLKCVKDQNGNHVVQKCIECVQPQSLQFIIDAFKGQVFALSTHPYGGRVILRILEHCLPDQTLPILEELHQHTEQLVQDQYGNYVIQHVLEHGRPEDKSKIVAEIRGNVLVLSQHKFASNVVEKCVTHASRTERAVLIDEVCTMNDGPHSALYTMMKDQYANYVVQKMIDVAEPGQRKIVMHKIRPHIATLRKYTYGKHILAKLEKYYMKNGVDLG
row,Sequence,binding signal
1,GGCUAGAACUAGUGGAUCCCCCGGCGCCCGGCGGCUCGAGCCCGGGUAAGUGUGAAUAGUCUGCAUGCCGCCGGGCGCCAUGCCUGCAGGUCGACUCUAGAAAACAUG,1.44 log2 enrichment (interaction score)
2,GGCUAGAACUAGUGGAUCCCCCGGCGCCCGGCGGCUCGAGCCCGGGUAAGUGUAAAUAGUCUGCAUGCCGCCGGGCGCCAUGCCUGCAGGUCGACUCUAGAAAACAUG,3.74 log2 enrichment (interaction score)
3,GGCUAGAACUAGUGGAUCCCCCGGCGCCCGGCGGCUCGAGCCCGGGUAAGUGUUAAUAGUCUGCAUGCCGCCGGGCGCCAUGCCUGCAGGUCGACUCUAGAAAACAUG,2.5 log2 enrichment (interaction score)
